In the library only some 19% were active in any assay of this set; here they are far more common.
HT1080 IDH1KD tx – qHTS for induction of synthetic lethality in tumor cells producing 2HG: qHTS for the HT-1080-IDH1KD cell line. HT-1080 IDH1 knockdown viability, ATP luminescence, 48 h. Potency, µM (series often up to 46.1 µM), without a hit: top-dose activity, negative = toxicity, hits mostly cytotoxic. actives 2% (n = 360,000). AID 686971, 2013;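 note: potency is the fitted concentration of half-maximal effect; 0% = DMSO wells and -100% = cell-free medium wells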
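Knockdown cells (IDH1KD HT-1080) received compounds 2 h after plating at 750 cells/well and were kept 48 h at 37 °C in 5% FBS RPMI. A CellTiter-Glo luminescence read gave % activity for curve fitting.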
DT40 TDP1 no CPT – qHTS for Inhibitors of human tyrosyl-DNA phosphodiesterase 1 (TDP1): qHTS in cells in absence of CPT | DT40 Tdp1-/- hTDP1 cells, no CPT, ATP luminescence, 48 h | Potency, µM (titrated, usually from 46.2 µM), for the others: at the highest dose activity change, negative = growth inhibition, hits mostly inhibitors | actives 15% (n = 420,000) | AID 686978, 2013; note: potency is the fitted concentration of half-maximal effect; nearly all actives have a fitted effect of over 55% in size
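A cellular qHTS used chicken DT40 cells lacking endogenous Tdp1 but carrying stably transfected human TDP1. Compounds were applied without camptothecin, and cell growth kinetics were judged by ATP-dependent luminescence after ≥48 hr.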
IL1B secr inh – qHTS for Inhibitors of Inflammasome Signaling: IL-1-beta AlphaLISA Primary Screen | actives 4.7% (n = 360,000) | THP-1 LPS/ATP IL-1B secretion, AlphaLISA, 16 h; active compounds read low | activity change, % at 57.5 µM; in the data active = activity change below about -50%; inconclusive = mostly about -30% to -49%
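THP-1 cells pretreated 1 hr with compounds (up to 57.5 uM final), then stimulated with LPS (250 ng/mL final) plus ATP (1.25 mM final); secreted IL-1B measured by AlphaLISA after 16 hr, decreased signal indicating inhibition.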
HT1080NT lethal – qHTS for induction of synthetic lethality in tumor cells producing 2HG: qHTS for the HT-1080-NT fibrosarcoma cell line. HT-1080-NT fibrosarcoma viability, CellTiter-Glo ATP luminescence, 48 h. actives 1.6% (n = 360,000). AID 686970, 2013. Potency, µM (doses to about 46.1 µM), for the others: at the highest dose activity, negative = less viability, usual class: cytotoxic;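 note: NT is the 2HG producing partner of a matched IDH1 knockdown line; potency is the fitted concentration of half-maximal effect; 0% = DMSO-treated cells and -100% = media-only wells without cells; nearly all actives have a fitted effect of over 55% in size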
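Read-out is CellTiter-Glo luminescence after 10 minutes at room temperature, following 48 hours' compound treatment of HT-1080-NT cells (750 cells/well, RPMI, 5% FBS, 37 degrees C).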
TDP1 cell CPT – qHTS for Inhibitors of human tyrosyl-DNA phosphodiesterase 1 (TDP1): qHTS in cells in presence of CPT. chicken DT40 Tdp1-/-;hTDP1 cells + 20 nM CPT, ATP luminescence, 48 h. Potency, µM (highest dose often 46.2 µM), inactives show top-dose activity change, negative = growth inhibition, hits mostly inhibitors. actives 12% (n = 420,000). AID 686979, 2013; note: potency is the fitted concentration of half-maximal effect; nearly all actives have a fitted effect of over 55% in size
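Chicken DT40 Tdp1-/- cells complemented with human TDP1, 400 cells/well, exposed to compounds plus 20 nM camptothecin for at least 48 h at 37 C; viability read as ATP content by CellTiter-Glo luminescence.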
* hit, by the source's call; i = inactive; ? = inconclusive; . = no result given; ! = not confirmed by another sample; [ ] = remark or other dose. Unless noted, calls come from the whole dose curve; as a rule, active = well fitted curve in the direction sought with a large enough effect; inconclusive = small, poorly fitted or top-dose-only effect, or another doubt; inactive = no such curve, though single readings can be large; an effect the other way counts as inactive or inconclusive. Unless noted, % is set by controls: 0 for no effect and ±100 for the full control effect.

SMILES	HT1080 IDH1KD tx	DT40 TDP1 no CPT	IL1B secr inh	HT1080NT lethal	TDP1 cell CPT
CCOC(=O)N1CCN(S(=O)(=O)c2ccc(OCC)c(C)c2)CC1	-5%	9.2µM*	-5	-1%	?
CCCCCn1cnc2sc(-c3ccccc3)cc2c1=O	4%	-7%	-15	11%	-19%
CCc1nc(Nc2ccncc2)c2oc3ccccc3c2n1	23µM*	2.3µM*	-59*	?	5.8µM*
Cc1ccc2onc(CNC(=O)Nc3ccccc3C#N)c2c1	.	-9%	.	.	2%
Oc1ccc(C[C@@H]2CNC(=S)N2CCc2cc(C(F)(F)F)cc(C(F)(F)F)c2)cc1	9%	?	0	5%	?
COc1ccc(CCNC(=O)C(NC(=O)OCc2ccccc2)C(C)C)cc1OC (stereo not given)	-10%	-19%	-8	-4%	4%
O=C(C1CC1)N1CCN(c2nc3c(Cl)cccc3s2)CC1	.	21µM*	.	.	21µM*
c1ccc(Nc2ncncc2-c2ccoc2)cc1	.	-27%	.	.	?
CCO[C@H]1OC(C(=O)NCc2ccccc2)=C[C@@H](C2CC2)[C@@H]1CCCO	1%	-7%	-10	6%	-24%
Cc1ccc(S(=O)(=O)N2CCCc3ccccc32)cc1	?	?	32	-16%	-24%
CCOC(=O)c1[nH]c(C)c(/C(O)=C2\C(=O)C(=O)N(CCCN3CCOCC3)C2c2cccs2)c1C (stereo not given)	21µM*	-11%	9	9.2µM*	24%
COc1ccc(S(=O)(=O)Nc2ccc3c(c2)n(C)c(=O)n3C)cc1OC	-9%	?	?	-30%	0%
Cc1cccc2cc(C#N)c(SCC(=O)N3CC(=O)Nc4ccccc43)nc12	?	2.1µM*	74	?	2.6µM*
Cc1c(Cl)cccc1NC(=O)NCCOCCn1c(=O)oc2ccccc21	.	7.3µM*	.	.	8.2µM*
O=C(CCl)Nc1ccc(S(=O)(=O)Nc2nccs2)cc1	13µM*	?	?	?	?
O=c1c2ccccc2c(C=Nc2ccccc2O)c(O)n1-c1nccs1	5%	?	-29	?	-29%
CCc1cc(C(=O)OC)c(NC(=O)C2CC(=O)NN2Cc2ccccc2)s1 (stereo not given)	-4%	?	-6	3%	?
O=S(=O)(NCCc1c[nH]c2ccccc12)c1ccc(F)cc1	0%	-29%	17	5%	0%
COc1ccc(C(=O)NCc2csc(-c3cccs3)n2)cc1	7%	-28%	8	3%	-2%
Cc1cc(NC(=O)c2ccccc2Cl)n(C(C)(C)C)n1	18%	6%	16	17%	-8%
CN(C)c1ccc(NC(=O)Nc2csc3ccccc23)cc1	-8%	-26%	0	-9%	-3%
CC(=O)Nc1ccc(S(=O)(=O)N2CCN(C(=O)c3ncoc3-c3ccccc3C)CC2)cc1	-5%	?	0	-2%	?
CCN(c1ccc(NC(=O)c2ccc(N3CCCC3=O)cc2)cc1)C(C)C	-12%	?	4	-15%	?
O=C(COC(=O)c1cccc(Br)c1)Nc1ccc2[nH]c(=O)[nH]c2c1	12%	13%	26	1%	8%
O=C(NCCCc1nc2ccccc2n1Cc1ccc(Cl)cc1Cl)c1ccco1	.	?	.	.	23µM*
SMILES	HT1080 IDH1KD tx	DT40 TDP1 no CPT	IL1B secr inh	HT1080NT lethal	TDP1 cell CPT
CNC(=O)c1nn(C)c(=O)[nH]c1=O	16%	3%	11	6%	16%
CN(C(=O)CCc1ccccc1)c1nnc(-c2ccncc2)s1	-3%	-24%	13	0%	11%
CCCc1ccc(Oc2cn[nH]c2-c2ccc(O)c(C)c2O)cc1	?	?	-64*	?	18µM*
COC(=O)c1cc(NC(=O)CN(c2ccccc2)S(=O)(=O)N(C)C)ccc1Cl	.	23µM*	.	.	?
CC1=C(C(=O)OC(C)C)C(c2ccccc2Cl)CC(=O)N1 (stereo not given)	-16%	12µM*	2	-3%	21µM*
CCC(=O)Nc1ccc(S(=O)(=O)NCc2cccn2Cc2cccc(C)c2)cc1	.	23µM*	.	.	21µM*
O=S(=O)(Nc1cccc(-c2ccc(N3CCCC3)nn2)c1)c1ccc(F)c(C(F)(F)F)c1	.	2%	.	.	7%
Cc1ccccc1Cn1c2ccccc2c2cnn(CC(=O)N3CCC(C)CC3)c(=O)c21	.	15µM*	.	.	21µM*
CCN(CC)CC(=O)c1c[nH]c2ccccc12	5%	-18%	35	3%	-19%
CCOc1ccccc1N1CC(C(=O)NCCC2=CCCCC2)CC1=O (stereo not given)	-3%	-29%	-18	0%	?
CCOc1ccccc1NC(=O)c1sc2nc3n(c(=O)c2c1C)CCCCC3	.	-25%	.	.	-11%
O=S(=O)(NC1CC(NS(=O)(=O)OCC(Cl)(Cl)Cl)C2CCCCC12)OCC(Cl)(Cl)Cl (stereo not given)	?	15µM*	-19	?	15µM*
Clc1cccc(CNc2ccn3nc(-c4cccc(OCc5ccccc5)c4)cc3n2)c1	9.2µM*	?	-27	?	?
COc1ccc(Nc2cc(C(=O)NCCCN3CCN(C)CC3)c3ccccc3n2)c(OC)c1	-2%	23µM*	?	-10%	?
Cc1cccc2sc(NC(=O)CCNS(=O)(=O)c3cccc4nonc34)nc12	-25%	18µM*	?	-14%	?
Cn1c(=O)[nH]c(=O)c2c1nc(SCCO)n2CC(O)COc1ccccc1 (stereo not given)	7%	?	24	17%	0%
Cc1cccc(C)c1OCc1cc(C(=O)N(Cc2nccn2C)C(C)C)no1	-7%	10µM*	6	2%	15µM*
O=C(CN1CCN(c2ccccc2Cl)CC1)NC1CCCc2ccccc21 (stereo not given)	0%	?	-59*	0%	?

Screening results from PubChem BioAssay.
